Reference: ChEMBL document CHEMBL3988442, “University of Dundee, Small-Polar-MMV Screening Library” (2021)
For some assays here: Results with a measured potency or affinity are listed apart.

How the values were obtained:
Set-up in all cases: scale not given: direction of the effect not stated beside the values
[1] = biological target: Protein translocase subunit SecA (Escherichia coli (strain K12)) (UniProt P10408); experiment: Assay to Identify E. coli SecA ATPase Inhibitors; assay type: functional; conditions: 30 µM
Chain of Protein translocase subunit SecA (Escherichia coli (strain K12)) (P10408 whole entry): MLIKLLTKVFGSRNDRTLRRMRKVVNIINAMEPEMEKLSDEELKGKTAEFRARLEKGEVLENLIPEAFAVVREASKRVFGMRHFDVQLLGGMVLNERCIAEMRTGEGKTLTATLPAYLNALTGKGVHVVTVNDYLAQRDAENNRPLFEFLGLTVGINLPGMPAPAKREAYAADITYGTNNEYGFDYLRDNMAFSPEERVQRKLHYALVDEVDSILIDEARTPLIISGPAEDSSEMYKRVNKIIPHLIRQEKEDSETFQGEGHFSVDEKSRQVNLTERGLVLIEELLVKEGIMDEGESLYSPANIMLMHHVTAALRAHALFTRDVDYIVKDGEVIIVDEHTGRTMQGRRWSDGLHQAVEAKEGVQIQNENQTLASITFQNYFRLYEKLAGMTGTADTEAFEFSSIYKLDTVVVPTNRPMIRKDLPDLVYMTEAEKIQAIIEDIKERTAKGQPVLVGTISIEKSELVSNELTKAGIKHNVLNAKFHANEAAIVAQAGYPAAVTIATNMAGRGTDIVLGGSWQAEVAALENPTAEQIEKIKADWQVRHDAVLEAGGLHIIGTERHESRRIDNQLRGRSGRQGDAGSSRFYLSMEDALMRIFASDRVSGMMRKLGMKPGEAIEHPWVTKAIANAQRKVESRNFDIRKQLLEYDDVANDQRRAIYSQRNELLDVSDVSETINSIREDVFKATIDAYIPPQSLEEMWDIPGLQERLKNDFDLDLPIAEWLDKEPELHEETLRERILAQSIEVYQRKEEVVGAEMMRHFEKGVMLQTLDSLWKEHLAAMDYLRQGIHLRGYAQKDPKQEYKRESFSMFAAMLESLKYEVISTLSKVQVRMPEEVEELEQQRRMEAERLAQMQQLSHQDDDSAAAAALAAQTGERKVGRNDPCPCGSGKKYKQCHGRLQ

[2] = biological target: T1, Ubiquitin-activating enzyme e1, putative (Leishmania donovani (strain BPK282A1)) (UniProt E9BSI1); experiment: Leishmania donovani Ubiquitin Activating Enzyme (LdE1); assay type: functional; conditions: 30 µM
T1 sequence (whole entry): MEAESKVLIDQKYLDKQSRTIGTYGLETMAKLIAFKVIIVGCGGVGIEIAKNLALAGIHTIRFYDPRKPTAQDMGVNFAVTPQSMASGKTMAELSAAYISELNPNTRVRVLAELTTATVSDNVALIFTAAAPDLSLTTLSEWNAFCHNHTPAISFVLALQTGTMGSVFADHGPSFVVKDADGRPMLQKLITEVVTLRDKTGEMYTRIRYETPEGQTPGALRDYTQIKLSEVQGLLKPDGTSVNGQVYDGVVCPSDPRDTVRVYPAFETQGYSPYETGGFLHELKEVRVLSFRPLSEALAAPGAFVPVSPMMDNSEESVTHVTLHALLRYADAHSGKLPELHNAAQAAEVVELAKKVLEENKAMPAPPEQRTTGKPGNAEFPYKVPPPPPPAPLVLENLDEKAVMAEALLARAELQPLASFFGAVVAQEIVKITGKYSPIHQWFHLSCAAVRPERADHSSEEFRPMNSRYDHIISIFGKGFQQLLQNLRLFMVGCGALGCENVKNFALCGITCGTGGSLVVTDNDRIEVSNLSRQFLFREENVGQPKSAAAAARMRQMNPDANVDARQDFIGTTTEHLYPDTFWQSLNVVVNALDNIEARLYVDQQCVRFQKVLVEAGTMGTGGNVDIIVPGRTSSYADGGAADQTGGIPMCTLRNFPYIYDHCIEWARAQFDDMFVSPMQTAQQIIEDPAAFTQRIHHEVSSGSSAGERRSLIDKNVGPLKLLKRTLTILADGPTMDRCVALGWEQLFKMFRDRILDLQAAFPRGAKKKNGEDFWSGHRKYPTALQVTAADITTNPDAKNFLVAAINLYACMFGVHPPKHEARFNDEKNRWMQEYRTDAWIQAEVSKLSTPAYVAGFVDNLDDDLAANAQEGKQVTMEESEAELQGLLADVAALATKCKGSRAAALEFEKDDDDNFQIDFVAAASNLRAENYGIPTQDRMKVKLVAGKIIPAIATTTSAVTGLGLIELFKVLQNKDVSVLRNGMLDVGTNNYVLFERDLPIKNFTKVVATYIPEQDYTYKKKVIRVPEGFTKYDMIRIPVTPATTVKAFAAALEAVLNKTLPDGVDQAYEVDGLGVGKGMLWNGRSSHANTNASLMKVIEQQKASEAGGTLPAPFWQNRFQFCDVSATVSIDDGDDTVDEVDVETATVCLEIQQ

[3] = biological target: AMP-activated protein kinase, AMPK (Homo sapiens) (UniProt P54646+O43741+P54619+Q9UGJ0+Q9Y478+Q13131+Q9UGI9); experiment: AMP-dependent Kinase enzyme assay. An in vitro enzyme assay that detects ADP turnover that is directly proportional to AMPK activity. This uses naive AMPK that is activated during the assay with MK-8722; assay type: functional; conditions: 30 µM
[4] = biological target: Sialic acid-binding Ig-like lectin 9 (Homo sapiens) (UniProt Q9Y336); experiment: Hs-Siglec9 ALPHAscreen SOP 20170721; conditions: 10 µM
Chain of Sialic acid-binding Ig-like lectin 9 (Homo sapiens) (Q9Y336 whole entry): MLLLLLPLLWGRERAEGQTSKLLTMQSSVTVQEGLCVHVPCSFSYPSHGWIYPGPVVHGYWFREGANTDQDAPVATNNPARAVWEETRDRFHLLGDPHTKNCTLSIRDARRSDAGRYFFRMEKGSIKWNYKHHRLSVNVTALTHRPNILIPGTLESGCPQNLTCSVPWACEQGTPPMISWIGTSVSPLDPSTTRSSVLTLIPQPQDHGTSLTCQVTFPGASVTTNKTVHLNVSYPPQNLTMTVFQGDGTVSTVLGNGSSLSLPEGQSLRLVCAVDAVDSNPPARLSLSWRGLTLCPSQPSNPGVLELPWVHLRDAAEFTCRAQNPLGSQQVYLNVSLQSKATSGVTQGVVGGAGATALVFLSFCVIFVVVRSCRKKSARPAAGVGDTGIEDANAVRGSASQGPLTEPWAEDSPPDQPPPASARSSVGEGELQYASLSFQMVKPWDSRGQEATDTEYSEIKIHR

Trypanosoma cruzi = experiment: Trypanosoma cruzi phosphomannomutase and mannose-1-phosphate guanylyltransferase assay; assay type: functional; conditions: 10 µM
[5] = biological target: T2, Arginase-2, mitochondrial (Homo sapiens) (UniProt P78540); experiment: in vitro enzyme assay to detect the production of urea directly proportional to the activity of Arginase II; assay type: functional; conditions: 33.3 µM; further: in the data most compounds retested in dose-response had high values
T2 sequence (whole entry): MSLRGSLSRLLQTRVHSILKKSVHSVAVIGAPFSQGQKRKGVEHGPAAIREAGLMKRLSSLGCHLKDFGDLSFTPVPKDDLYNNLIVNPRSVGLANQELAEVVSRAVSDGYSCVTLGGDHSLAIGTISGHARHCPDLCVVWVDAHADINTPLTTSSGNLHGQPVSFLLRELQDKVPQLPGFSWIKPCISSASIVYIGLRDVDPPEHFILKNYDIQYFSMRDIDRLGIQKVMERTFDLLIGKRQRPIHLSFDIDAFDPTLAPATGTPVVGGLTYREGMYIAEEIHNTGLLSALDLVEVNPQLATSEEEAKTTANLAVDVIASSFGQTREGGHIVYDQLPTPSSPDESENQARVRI

[6] = biological target: T3, Proteasome subunit beta (Trypanosoma cruzi) (UniProt O96673); experiment: Trypanosoma cruzi proteasome chymotrypsin-like activity (TcProtChymo) assay.; further: in the data most compounds retested in dose-response had high values; assay type: functional; conditions: 9.37 µM
T3 sequence (whole entry): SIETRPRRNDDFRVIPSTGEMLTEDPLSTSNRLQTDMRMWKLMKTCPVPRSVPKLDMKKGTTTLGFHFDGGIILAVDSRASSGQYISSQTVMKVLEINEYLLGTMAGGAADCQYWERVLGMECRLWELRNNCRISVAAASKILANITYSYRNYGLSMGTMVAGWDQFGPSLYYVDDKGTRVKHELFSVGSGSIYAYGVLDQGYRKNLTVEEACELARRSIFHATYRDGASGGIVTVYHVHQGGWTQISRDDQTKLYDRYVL

Homo sapiens = species: Homo sapiens; experiment: To identify inhibition of the IFN signalling (Jak-Stat) pathway via expression of an eGFP reporter gene under the control of an IFN-stimulated response element (ISRE) containing MxA promoter.; assay type: functional; conditions: 30 µM
[7] = biological target: T4, Tyrosyl-tRNA synthetase, putative (Trypanosoma cruzi (strain CL Brener)) (UniProt Q4DSP6); experiment: Trypanosoma cruzi tyrosyl tRNA synthetase (TcYRS) _High Tyrosine SOP; assay type: functional; conditions: 30 µM; further: in the data most compounds retested in dose-response had high values
T4 sequence (whole entry): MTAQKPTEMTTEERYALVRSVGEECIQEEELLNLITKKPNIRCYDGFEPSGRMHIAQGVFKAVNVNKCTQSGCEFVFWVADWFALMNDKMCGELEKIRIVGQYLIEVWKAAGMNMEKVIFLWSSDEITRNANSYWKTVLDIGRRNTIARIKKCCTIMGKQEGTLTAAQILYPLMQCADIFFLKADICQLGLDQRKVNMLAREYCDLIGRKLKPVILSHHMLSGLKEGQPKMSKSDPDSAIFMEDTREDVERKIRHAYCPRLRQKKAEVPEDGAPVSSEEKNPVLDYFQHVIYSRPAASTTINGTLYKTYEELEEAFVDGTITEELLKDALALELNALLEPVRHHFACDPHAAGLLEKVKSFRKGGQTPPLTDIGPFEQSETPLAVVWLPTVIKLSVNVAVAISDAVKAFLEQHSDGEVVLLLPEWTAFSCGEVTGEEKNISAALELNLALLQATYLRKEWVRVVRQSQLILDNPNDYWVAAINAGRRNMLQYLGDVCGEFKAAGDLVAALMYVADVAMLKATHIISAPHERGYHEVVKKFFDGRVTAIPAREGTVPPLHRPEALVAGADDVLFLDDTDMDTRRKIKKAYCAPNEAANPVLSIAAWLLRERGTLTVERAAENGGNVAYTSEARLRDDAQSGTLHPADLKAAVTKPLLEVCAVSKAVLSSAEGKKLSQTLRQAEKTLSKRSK

[8] = biological target: T4, Tyrosyl-tRNA synthetase, putative (Trypanosoma cruzi (strain CL Brener)); experiment: Trypanosoma cruzi tyrosyl tRNA synthetase (TcYRS) SOP; assay type: functional; conditions: 30 µM
[9] = biological target: Chromo domain-containing protein 1 (Saccharomyces cerevisiae (strain ATCC 204508 / S288c) (Baker's yeast)) (UniProt P32657); experiment: ScCHD-1 Enzyme Inhibition Assay; assay type: functional; conditions: 30 µM; further: in the data most compounds retested in dose-response had high values
Chain of Chromo domain-containing protein 1 (Saccharomyces cerevisiae (strain ATCC 204508 / S288c) (Baker's yeast)) (P32657 whole entry, the tested form may be a part): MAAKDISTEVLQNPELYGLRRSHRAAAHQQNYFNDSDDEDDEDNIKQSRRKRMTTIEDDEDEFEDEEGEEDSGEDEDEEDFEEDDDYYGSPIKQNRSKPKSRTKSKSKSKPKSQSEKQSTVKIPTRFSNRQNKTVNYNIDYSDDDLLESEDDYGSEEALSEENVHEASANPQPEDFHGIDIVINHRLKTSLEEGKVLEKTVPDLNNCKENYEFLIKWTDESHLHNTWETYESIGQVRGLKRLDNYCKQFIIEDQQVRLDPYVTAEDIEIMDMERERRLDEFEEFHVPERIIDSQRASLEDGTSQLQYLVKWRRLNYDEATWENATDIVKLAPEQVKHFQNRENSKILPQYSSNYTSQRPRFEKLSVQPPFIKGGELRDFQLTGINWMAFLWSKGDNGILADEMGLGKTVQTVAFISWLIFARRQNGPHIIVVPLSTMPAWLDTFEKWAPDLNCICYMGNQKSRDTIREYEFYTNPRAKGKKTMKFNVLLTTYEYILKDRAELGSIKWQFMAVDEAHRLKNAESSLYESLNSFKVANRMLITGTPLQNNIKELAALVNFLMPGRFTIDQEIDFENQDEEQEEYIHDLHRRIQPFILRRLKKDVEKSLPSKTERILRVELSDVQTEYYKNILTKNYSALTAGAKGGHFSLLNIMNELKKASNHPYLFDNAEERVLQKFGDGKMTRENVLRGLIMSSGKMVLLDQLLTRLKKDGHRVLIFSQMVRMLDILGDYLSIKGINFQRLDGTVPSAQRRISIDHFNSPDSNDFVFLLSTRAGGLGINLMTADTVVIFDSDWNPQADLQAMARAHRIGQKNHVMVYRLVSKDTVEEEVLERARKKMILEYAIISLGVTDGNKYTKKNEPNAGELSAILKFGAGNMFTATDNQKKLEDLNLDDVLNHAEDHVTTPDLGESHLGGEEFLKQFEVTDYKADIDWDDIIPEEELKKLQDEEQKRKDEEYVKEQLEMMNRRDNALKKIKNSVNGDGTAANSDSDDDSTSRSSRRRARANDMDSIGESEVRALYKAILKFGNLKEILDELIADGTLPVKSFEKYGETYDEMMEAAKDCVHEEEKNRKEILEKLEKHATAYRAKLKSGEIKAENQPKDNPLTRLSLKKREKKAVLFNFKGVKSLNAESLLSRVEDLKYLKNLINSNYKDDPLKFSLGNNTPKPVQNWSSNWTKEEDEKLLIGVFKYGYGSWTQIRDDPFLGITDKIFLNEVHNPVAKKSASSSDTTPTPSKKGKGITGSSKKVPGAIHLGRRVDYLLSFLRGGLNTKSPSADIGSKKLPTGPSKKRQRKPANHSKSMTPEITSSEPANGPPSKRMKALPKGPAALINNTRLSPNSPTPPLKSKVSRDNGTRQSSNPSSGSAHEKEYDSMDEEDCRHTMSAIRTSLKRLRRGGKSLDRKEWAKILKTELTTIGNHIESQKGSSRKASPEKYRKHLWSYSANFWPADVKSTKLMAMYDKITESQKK

Structure (SMILES) | Percent Effect [1] [%] | Percent Effect [2] [%] | Percent Effect [3] [%] | Percent Effect [4] [%] | Percent Effect (Trypanosoma cruzi) [%] | Percent Effect [5] [%] | Percent Effect [6] [%] | Percent Effect (Homo sapiens) [%] | Percent Effect [7] [%] | Percent Effect [8] [%] | Percent Effect [9] [%]
COCCN1C[C@@H]2CCCO[C@@H]2[C@H](NC(=O)c2cnccn2)C1 | -1.67 | 8 | 1.63 | 1.69 | -2.32 | -45.3 | 3.59 | -4.03 | 5.21 | -12.5 | -7.48
O=C(CCNC(=O)c1ccoc1)NCc1ccccc1F | 2.18 | 13 | 3.8 | -2.98 | -2.45 | 6.53 | 19.5 | 24 | 5.71 | 18.8 | -3.8
Cc1nnc(N2CC[C@H]3C[C@@H](C(=O)NC4CCCC4)O[C@H]3C2)s1 | -5.67 | 0 | 11.8 | -3.34 | -1.66 | 1.59 | 0.738 | 10.7 | -1.08 | 7.69 | 8.63
O=C1NC(c2ccccc2)=N[C@@]12CC[C@@H]1CN(Cc3ccccc3)C[C@@H]12 | -1.1 | 10.7 | -2.75 | 0.12 | 2.12 | -43.5 | 7.18 | 3.72 | 10.4 | 27.5 | -8.07
CCC(O)CNC(=O)c1coc(COc2ccc3sc(C)nc3c2)n1 (configuration not stated) | -6.39 | -2.74 | -4.19 | -4.04 | -0.392 | -2.73 | 0.71 | 50 | -1.07 | 0 | 2.81
CCN(Cc1cccc(Cl)c1)Cn1nc(C)c2c(C)onc2c1=O | -8.55 | 8.11 | -4.63 | 2.84 | -3.68 | -0.802 | -0.18 | 14.3 | 1.48 | 1.24 | -6.67
COCCCC1(CO)CCCN(CCc2ccccc2)C1 (configuration not stated) | -1.32 | -2.74 | -1.63 | -2.32 | -5.09 | 0.909 | -0.887 | -2.97 | 1.07 | 2.5 | -2.34
CC1CCCN(CCNC(=O)c2ccn(-c3ccccc3)n2)C1 (configuration not stated) | -0.427 | 18.2 | 2.11 | -6.84 | -8.05 | 4.63 | 5.07 | 16.5 | 8.74 | 12.2 | -8.6
COc1ccc(C2CCCCCN2S(=O)(=O)N(C)C)cc1 (configuration not stated) | -0.837 | 12.5 | -11.6 | 10.4 | -0.291 | 18.1 | 12.5 | 6.25 | 2.1 | 5.13 | -3.74
Cc1cc(OCC(=O)NC(C)c2ccc(N3CCOCC3)cc2)no1 (configuration not stated) | -4.84 | 18.2 | -0.141 | 11.2 | 5.61 | -89.7 | 8.15 | -3.73 | 3.23 | 13.6 | -6.7
CCN(Cc1ccco1)C(=O)c1cc(OC)c2c(c1)OCCO2 | -1.97 | -2.63 | 6.68 | 5.11 | -0.487 | 3.55 | 9.88 | -7.24 | 0 | 2.6 | -1.38
COc1ccc(CN2CCn3cc(CN4CCCCC4)nc3C2)cc1 | -4.9 | 2.6 | 1.83 | -4.04 | -0.888 | -4.52 | 10.3 | -6.42 | 3.17 | -8.97 | -2.75
CCN1CC(C(=O)N(C)Cc2ccon2)CC1=O (configuration not stated) | -8.65 | 0 | -1.95 | -7.7 | -2.44 | -2.73 | 7.47 | 13.7 | -1.07 | -1.24 | -3.83
Cc1cc(CNCc2c(C)nn(C)c2N2CCOCC2)no1 | -3.31 | 10.5 | -9.93 | 7.93 | 7.14 | 3.06 | 3.68 | -11.7 | 3.43 | 19.5 | -11
CCOc1cc(C)nc(N2CCN(C(=O)c3ccnn3C)CC2)n1 | -1.84 | 5.41 | -0.273 | 4.02 | 3.62 | -3.51 | 4.67 | 2.75 | 3.96 | 18.3 | -3.83
CCCn1nc2c(cc1=O)CN(Cc1cc(C)on1)CC2 | -5.31 | -2.7 | -46.3 | 0.285 | -1.76 | 7.08 | 17.8 | 9.88 | 6.93 | 6.1 | -7.36
Cc1nc(NCCc2ccc(Cl)cc2)cc(C(=O)N2CCOCC2)n1 | 0.862 | 5.2 | -3.84 | 11.5 | 3.64 | -44.1 | 9.98 | 23.7 | 7.53 | 16.1 | -2.1
CCOc1ccc(Cl)c(C(=O)N2CCN(c3cnccn3)CC2)n1 | -4.82 | 23.4 | -2.68 | 6.96 | 8.43 | 1.42 | 15.5 | 17.5 | 10.7 | 24.4 | -12.4
Cc1nnn2c1COCC(CNC(=O)c1ccc3[nH]ccc3c1)C2 (configuration not stated) | -2.29 | 13 | -0.0167 | 8.82 | 9.73 | -46.9 | 18.1 | 14.9 | 6.45 | 13.6 | -3.15
O=S1(=O)CCCN1Cc1coc(-c2cccs2)n1 | -1.93 | 15.3 | -14.2 | 1.81 | 2.82 | 13.2 | 23.3 | -8.56 | 5.26 | 12.8 | -3.41
CNS(=O)(=O)c1ccc(CNC(=O)NCC2CCOC2)cc1 (configuration not stated) | -3.53 | 15.6 | 0.491 | 2.49 | 1.86 | -0.21 | 11.7 | -1.37 | 7.62 | 14.1 | -9.18
CCc1nc(CCNC(=O)Nc2cc(C(N)=O)sc2C)cs1 | -6.09 | 0 | -8.97 | -2.52 | -4.19 | -1.56 | 3.14 | 19.9 | -0.546 | -3.7 | 4.38
